Measured values from PubChem BioAssay.

Key:
[1] = test system: Botulinum neurotoxin type F light chain protease (Clostridium botulinum); experiment: Botulinum neurotoxin type F light chain protease inhibition, multiplex microsphere flow cytometry, validation set (AID 588459); settings: multiplex microsphere protease substrate cleavage assay, at 10 µM, hits give high values
[2] = biological target: Botulinum neurotoxin type A (Clostridium botulinum) (UniProt P0DPI0); experiment: BoNT/A light chain protease inhibitors, biochemical, multiplex microsphere flow cytometry, validation set (AID 588460); settings: at 10 µM, hits give high values
[3] = biological target: Lethal factor (Bacillus anthracis) (UniProt P15917); experiment: Lethal factor protease inhibitors, Bacillus anthracis, multiplex microsphere cleavage assay, validation set (AID 588461); settings: flow cytometry, at 10 µM, hits give high values

Measured: inhibition

Sequence of Lethal factor (Bacillus anthracis) (P15917 whole entry, looked up): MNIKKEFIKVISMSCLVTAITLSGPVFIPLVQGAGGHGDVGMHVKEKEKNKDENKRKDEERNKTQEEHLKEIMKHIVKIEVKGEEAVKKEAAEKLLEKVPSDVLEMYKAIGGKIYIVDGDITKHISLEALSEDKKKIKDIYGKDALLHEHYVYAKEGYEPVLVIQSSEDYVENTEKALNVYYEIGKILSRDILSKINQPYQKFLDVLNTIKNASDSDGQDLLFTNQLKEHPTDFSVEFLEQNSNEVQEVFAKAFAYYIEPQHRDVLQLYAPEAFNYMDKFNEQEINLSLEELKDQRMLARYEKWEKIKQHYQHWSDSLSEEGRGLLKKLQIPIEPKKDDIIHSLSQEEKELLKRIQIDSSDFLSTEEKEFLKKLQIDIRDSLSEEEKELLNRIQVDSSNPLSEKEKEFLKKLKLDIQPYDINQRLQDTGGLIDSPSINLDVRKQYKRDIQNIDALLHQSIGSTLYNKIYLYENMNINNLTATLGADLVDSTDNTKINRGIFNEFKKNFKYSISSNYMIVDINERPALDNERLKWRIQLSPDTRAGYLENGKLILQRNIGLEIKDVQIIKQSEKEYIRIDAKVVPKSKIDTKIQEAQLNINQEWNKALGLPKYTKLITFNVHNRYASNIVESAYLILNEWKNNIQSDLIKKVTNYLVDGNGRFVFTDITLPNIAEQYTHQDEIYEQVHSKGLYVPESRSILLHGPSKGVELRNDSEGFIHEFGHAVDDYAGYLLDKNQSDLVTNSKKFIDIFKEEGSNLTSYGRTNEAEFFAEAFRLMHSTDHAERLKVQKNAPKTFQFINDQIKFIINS
Sequence of Botulinum neurotoxin type A (Clostridium botulinum) (P0DPI0 whole entry, looked up): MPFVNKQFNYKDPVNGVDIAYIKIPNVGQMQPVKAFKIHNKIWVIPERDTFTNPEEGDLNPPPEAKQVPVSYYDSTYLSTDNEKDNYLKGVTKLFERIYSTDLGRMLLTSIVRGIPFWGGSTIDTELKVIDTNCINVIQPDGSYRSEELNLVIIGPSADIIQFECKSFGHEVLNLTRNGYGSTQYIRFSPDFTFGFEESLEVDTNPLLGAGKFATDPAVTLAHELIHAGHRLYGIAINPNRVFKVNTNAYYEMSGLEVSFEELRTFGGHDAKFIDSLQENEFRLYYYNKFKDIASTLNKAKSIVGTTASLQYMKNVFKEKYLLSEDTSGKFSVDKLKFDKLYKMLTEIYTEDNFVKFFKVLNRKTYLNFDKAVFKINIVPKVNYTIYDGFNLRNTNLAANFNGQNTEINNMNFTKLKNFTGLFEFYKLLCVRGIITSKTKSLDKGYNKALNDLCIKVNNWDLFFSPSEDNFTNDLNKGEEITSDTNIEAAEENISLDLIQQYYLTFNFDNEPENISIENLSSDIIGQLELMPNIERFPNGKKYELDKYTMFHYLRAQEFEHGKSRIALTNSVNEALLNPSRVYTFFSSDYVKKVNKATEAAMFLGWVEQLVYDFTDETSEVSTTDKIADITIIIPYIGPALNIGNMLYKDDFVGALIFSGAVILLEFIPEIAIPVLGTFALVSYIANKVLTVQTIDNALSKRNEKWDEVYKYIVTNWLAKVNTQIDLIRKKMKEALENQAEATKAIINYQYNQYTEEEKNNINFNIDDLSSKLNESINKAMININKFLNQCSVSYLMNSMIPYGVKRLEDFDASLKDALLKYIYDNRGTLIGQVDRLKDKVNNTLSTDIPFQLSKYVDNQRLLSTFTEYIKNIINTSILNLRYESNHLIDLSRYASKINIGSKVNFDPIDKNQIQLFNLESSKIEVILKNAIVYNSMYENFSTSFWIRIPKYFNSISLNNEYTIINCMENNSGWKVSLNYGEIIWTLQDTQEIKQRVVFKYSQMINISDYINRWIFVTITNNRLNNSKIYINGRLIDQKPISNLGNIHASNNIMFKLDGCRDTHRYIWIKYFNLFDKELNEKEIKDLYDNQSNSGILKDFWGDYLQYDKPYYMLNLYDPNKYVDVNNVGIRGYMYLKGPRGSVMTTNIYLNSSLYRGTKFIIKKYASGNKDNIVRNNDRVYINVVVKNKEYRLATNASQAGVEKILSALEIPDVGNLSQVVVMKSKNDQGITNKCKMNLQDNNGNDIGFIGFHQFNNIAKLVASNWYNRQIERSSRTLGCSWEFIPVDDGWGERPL

C[C@]12CC[C@@H]3c4ccc(O)cc4CC[C@H]3[C@@H]1CC[C@@H]2O
inactive: [1] 3.3% | [2] 1.1% | [3] -1.3%

O=C1ON=C(c2ccc(Cl)cc2)/C1=C/c1ccc(O)cc1
inactive: [1] -0.3% | [2] -2.3% | [3] -7.8%

COc1ccc(/C=C\c2nc(=O)c3ccccc3o2)cc1
inactive: [1] -0.6% | [2] -0.8% | [3] -3.7%

CSc1cccc(NC(=O)/C=C/c2ccccc2)c1
inactive: [1] -0.9% | [2] -2.3% | [3] -8.2%

O=C1C2CC=C(Cl)CC2C(=O)N1CCc1c[nH]c2ccccc12 (stereo not drawn)
inactive: [1] 0.7% | [2] 0.1% | [3] 0.1%

c1ccc(-c2ccc(C(c3ccccc3)n3ccnc3)cc2)cc1 (stereo not drawn)
inactive: [1] -0.7% | [2] -1.3% | [3] -1.4%

COC(=O)[C@@H](N)CS
inactive: [1] 2.1% | [2] -1.9% | [3] -1.2%

C[C@@H]1C[C@H]2[C@@H]3CCC4=CC(=O)C=C[C@]4(C)[C@@]3(F)[C@@H](O)C[C@]2(C)[C@H]1C(=O)CO
inactive: [1] 0.3% | [2] -1.7% | [3] 7.4%

Cn1cc(CN(CCO)Cc2cccs2)c(-c2cccc(Cl)c2)n1
inactive: [1] 1.3% | [2] 1.3% | [3] -1.3%

CCOc1cc2c(cc1OCC)C(c1ccccc1)N(c1ccc(C(=O)O)cc1)C(=O)C2 (stereo not drawn)
inactive: [1] -1.8% | [2] -0.7% | [3] -5.2%

COc1ccc(C2OC(=O)Cc3cc(OC)c(OC)cc32)cc1 (stereo not drawn)
inactive: [1] 3.2% | [2] 0.8% | [3] 2.9%

COc1ccc(C(=O)C2CCCCC2=O)cc1 (stereo not drawn)
inactive: [1] 1.5% | [2] 0.2% | [3] -1.2%

CC(=O)c1c(N)nc2n(c1=O)CCCCC2
inactive: [1] -2.9% | [2] -1% | [3] -2.9%

CSc1ccc(/C=N/N2CCN(Cc3ccc(C)cc3C)CC2)cc1
inactive: [1] -0.3% | [2] -0.6% | [3] -0.3%

Cc1nc(C2CC(=O)OC23CCCCC3)cs1 (stereo not drawn)
inactive: [1] 0.3% | [2] -0.7% | [3] -10.4%

O=c1[nH]cnc2c1ncn2[C@@H]1O[C@H](CO)[C@@H](O)[C@H]1O
inactive: [1] 1.2% | [2] 0.1% | [3] -8%
